Among the test systems are SN12C renal; UO-31 renal; TK-10 renal; ACHN renal; CAKI-1 renal; A498 renal; CCRF-CEM leukemia; MOLT-4 leukemia; EKVX NSCLC; SR leukemia.
Holding throughout (test): NCI-60 one-dose screen, 48 h (100 = growth as untreated, 0 = no growth, -100 = all killed)
Holding throughout (details): 10 µM

Compounds without any hit were thinned out: in the full panel of roughly 83,000, 20% have a hit.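 Single-dose data. Exposure time 48 hours. Values below 10 considered active.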 Unmarked numbers belong to inactive results. Calls of active or inactive are those of the source.

As to `O=C(O)CCCCSc1ncnc2nc[nH]c12`, the growth is 107% in the experiment with SN12C renal; 70% in the experiment with UO-31 renal; 98% with TK-10 renal; 102% in the experiment on ACHN renal; 93.5% in the experiment with CAKI-1 renal; 132% with A498 renal. Besides, the growth in the experiment on CCRF-CEM leukemia and in the experiment on MOLT-4 leukemia was 101% throughout.
For the compound `O=C1Nc2ccccc2C1=NC1CCCCC1`, the growth in the experiment on SN12C renal is 107%; in the experiment on UO-31 renal, 55.5%; in the experiment with TK-10 renal, 107%; with ACHN renal, 97.9%; with CAKI-1 renal, 79.3%; in the experiment on A498 renal, 109%. For the same compound, the growth in the experiment with CCRF-CEM leukemia is 108%; in the experiment with MOLT-4 leukemia, 111%.
Consider `CC12O[C@H](C[C@@H](O)[C@H]1O)n1c3ccccc3c3c4c(c5c6ccccc6n2c5c31)C(=O)N(CCCN)C4=O`, for which the growth in the experiment on EKVX NSCLC was 54.9%; with UO-31 renal, 57.6%; in the experiment on TK-10 renal, 38.8%; with ACHN renal it was 79.4%; in the experiment with A498 renal, 42.3%; in the experiment with CCRF-CEM leukemia, 11.2%. In addition, the growth in the experiment with MOLT-4 leukemia was -3.13% (active); in the experiment on SR leukemia, 0.745% (active).
`Cc1ccc(NC(=O)NC2CCCCC2)cc1`: the growth is 106% with SN12C renal; 96% with UO-31 renal; 110% in the experiment with TK-10 renal; 106% in the experiment with ACHN renal; 104% in the experiment on CAKI-1 renal; 98.2% with A498 renal. In addition, the values for the growth in the experiment with CCRF-CEM leukemia and with MOLT-4 leukemia were 98.9% and 102%, respectively.
With `CSC1=NCCCC1`, the growth is 110% in the experiment on SN12C renal; 86.8% in the experiment on UO-31 renal; 125% in the experiment on TK-10 renal; 102% with ACHN renal; 115% in the experiment with CAKI-1 renal; 106% in the experiment with A498 renal. For the same compound, the growth with CCRF-CEM leukemia is 103%; with MOLT-4 leukemia, 108%.
As for `CC1(C)N=C(N)N=C(N)N1c1ccc(CCc2ccccc2)c(Cl)c1`, the growth is 18.9% in the experiment with SN12C renal; 87.9% in the experiment on UO-31 renal; 21% in the experiment with TK-10 renal; 28.7% in the experiment on ACHN renal; 53.2% with CAKI-1 renal; 40.9% with A498 renal. In addition, the growth in the experiment with CCRF-CEM leukemia is 19.8%; with MOLT-4 leukemia, 20.2%.
`CCCCC/C=C/C(=O)CCc1ccc(O)c(OC)c1`: the growth is 91.2% in the experiment on EKVX NSCLC; 37% in the experiment with UO-31 renal; 110% in the experiment with TK-10 renal; 103% in the experiment with ACHN renal; 27.6% with CCRF-CEM leukemia; 96.7% in the experiment on MOLT-4 leukemia. For the same compound, the growth with SR leukemia was 53.4%.
As to `CC/C(C)=C(\C)C(=O)O`, the growth is 111% in the experiment on SN12C renal; 78.4% in the experiment with UO-31 renal; 105% in the experiment on TK-10 renal; 116% in the experiment with ACHN renal; 95.5% with CAKI-1 renal; 110% with A498 renal.
`COc1cc2c(cc1OCCCN1CCN(c3ncnc4ccccc34)CC1)N=CC1CCCN1C2=O` (stereo not drawn): the growth in the experiment with EKVX NSCLC is -38.6% (active); with TK-10 renal, -7.43% (active); in the experiment with ACHN renal, 2.77% (active); in the experiment on CAKI-1 renal it was -12.1% (active); in the experiment on CCRF-CEM leukemia, -45.8% (active); in the experiment on MOLT-4 leukemia it was -44.3% (active). Also, the growth in the experiment on SR leukemia was -43.4% (active).
`N=c1nc(N)ncn1-c1ccccc1`: the growth is 99.7% in the experiment on EKVX NSCLC; 94.5% in the experiment on UO-31 renal; 102% in the experiment on TK-10 renal; 101% in the experiment with ACHN renal; 97.9% in the experiment with CAKI-1 renal; 83.8% with A498 renal. In addition, the growth is 84.9% in the experiment with CCRF-CEM leukemia, 109% with MOLT-4 leukemia and 97.4% in the experiment on SR leukemia.
With `Clc1ccc2c(NCCCNc3nccc(Nc4ccc(Br)cc4)n3)ccnc2c1`, the growth is -65.1% (active) in the experiment with SN12C renal; -72.3% (active) in the experiment on UO-31 renal; -90.4% (active) with TK-10 renal; -90.6% (active) in the experiment with ACHN renal; -80.4% (active) in the experiment on CAKI-1 renal; 19.6% in the experiment with A498 renal. Moreover, the growth in the experiment with CCRF-CEM leukemia is -24.5% (active); in the experiment with MOLT-4 leukemia, -44.6% (active).
Consider `Cc1cc(=O)[nH]c(N/N=C/c2ccccc2O)n1`, for which the growth with SN12C renal is 86.2%; in the experiment with UO-31 renal, 43.6%; with TK-10 renal, 97.3%; in the experiment on ACHN renal, 59.8%; in the experiment with CAKI-1 renal it was 82.3%; in the experiment on A498 renal, 108%. The growth with CCRF-CEM leukemia was 35%; with MOLT-4 leukemia, 67.3%.
Take `Nc1c(C(=O)Nc2cccc3ccccc23)sc2nc3c(cc12)C(=O)CCC3`: the growth was 30.8% in the experiment on SN12C renal; 53% in the experiment on UO-31 renal; 74.7% in the experiment with TK-10 renal; 34.5% in the experiment on ACHN renal; 23.2% with CAKI-1 renal; -17.6% (active) with A498 renal. Moreover, the growth with CCRF-CEM leukemia is 7.9% (active); in the experiment on MOLT-4 leukemia, 11.1%.
As to `CCOC(=O)CCC(NC(=O)c1ccc(N)cc1)C(=O)OCC` (stereo not drawn), the growth is 121% in the experiment with EKVX NSCLC; 76.9% with UO-31 renal; 102% in the experiment on TK-10 renal; 95.3% in the experiment on ACHN renal; 123% in the experiment with CAKI-1 renal; 112% in the experiment on A498 renal. Besides, the results for the growth in the experiment with MOLT-4 leukemia and in the experiment with SR leukemia were 114% and 121%, respectively.
With `CS(=O)(=O)Nc1ccc(Nc2c3ccccc3nc3cc([N+](=O)[O-])ccc23)cc1`, the growth in the experiment on SN12C renal was 20.3%; with UO-31 renal, 16.6%; with TK-10 renal, 16%; in the experiment on ACHN renal, 12.6%; with CAKI-1 renal it was 37.7%; with A498 renal, 45.4%. Besides, the growth was 2.39% (active) with CCRF-CEM leukemia and 4.17% (active) in the experiment with MOLT-4 leukemia.
On to `Cn1c(N)c(N=Nc2ccc(S(=O)(=O)Nc3nccs3)cc2)c(=O)n(C)c1=O`, for which the growth with SN12C renal is 97%; in the experiment on UO-31 renal, 68.6%; in the experiment with TK-10 renal, 98.7%; in the experiment with ACHN renal it was 102%; with CAKI-1 renal, 95.4%; in the experiment with A498 renal, 96.9%. Also, the growth in the experiment on CCRF-CEM leukemia is 95.8%; with MOLT-4 leukemia, 92.6%; in the experiment on SR leukemia it was 95.2%.
With `C(CCCC1=NCCO1)CCCC1=NCCO1`, the growth with SN12C renal is 102%; in the experiment on UO-31 renal, 90.9%; in the experiment with TK-10 renal, 110%; in the experiment on ACHN renal, 105%; with CAKI-1 renal, 103%; in the experiment with A498 renal, 101%. For the same compound, the growth with CCRF-CEM leukemia was 104%.

For the origin of these results see PubChem BioAssay (NCI).
